# From PMC7862700, “An all-to-all approach to the identification of sequence-specific readers for epigenetic DNA modifications on cytosine”
# Tests used:
# Experiment in all cases: DAPPL (digital affinity profiling via proximity ligation, sequencing); 10 mM Tris-HCl pH 7.5, 50 mM NaCl, 1 mM DTT, 4% glycerol, room temperature, 30 min; GST-TFs on glutathione beads, 16-mer random dsDNA library, 0.1% formaldehyde crosslink after washing; high values mean tight binding
# FLI1 = target: T1, FLI1 (Homo sapiens, UniProt Q01543 1-452); conditions: protein: recombinant; tags: N-terminal GST; dsDNA, one strand shown
# T1 sequence: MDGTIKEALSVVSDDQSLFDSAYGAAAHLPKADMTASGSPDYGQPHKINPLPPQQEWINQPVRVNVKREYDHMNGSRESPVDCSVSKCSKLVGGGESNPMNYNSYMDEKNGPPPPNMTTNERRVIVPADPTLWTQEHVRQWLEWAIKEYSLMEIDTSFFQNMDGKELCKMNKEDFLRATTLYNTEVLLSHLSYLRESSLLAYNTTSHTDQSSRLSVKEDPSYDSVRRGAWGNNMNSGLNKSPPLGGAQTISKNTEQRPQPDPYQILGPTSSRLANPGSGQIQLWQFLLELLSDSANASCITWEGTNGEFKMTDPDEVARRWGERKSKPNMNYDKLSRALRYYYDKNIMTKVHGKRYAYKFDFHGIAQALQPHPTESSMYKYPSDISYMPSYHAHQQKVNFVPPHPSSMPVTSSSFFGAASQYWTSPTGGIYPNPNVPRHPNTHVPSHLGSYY
# How it was run: (§1)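 Binding signal is given per hexamer as its read frequency for a factor divided by its frequency in the tag-only sample. GST-fused human transcription factors were expressed in yeast, captured on glutathione beads, barcoded with DNA and pooled with that sample, then incubated with 200 nmole of a 16-mer random double-stranded DNA library in Tris/NaCl/DTT/glycerol buffer for 30 min at room temperature. The pools were then washed, crosslinked, proximity-ligated, amplified by PCR and sequenced on an Illumina NextSeq500.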
# ELK1 = target: T2, ELK1 (Homo sapiens, UniProt P19419 1-428); conditions: protein: recombinant; tags: N-terminal GST; dsDNA, one strand shown
# T2 sequence: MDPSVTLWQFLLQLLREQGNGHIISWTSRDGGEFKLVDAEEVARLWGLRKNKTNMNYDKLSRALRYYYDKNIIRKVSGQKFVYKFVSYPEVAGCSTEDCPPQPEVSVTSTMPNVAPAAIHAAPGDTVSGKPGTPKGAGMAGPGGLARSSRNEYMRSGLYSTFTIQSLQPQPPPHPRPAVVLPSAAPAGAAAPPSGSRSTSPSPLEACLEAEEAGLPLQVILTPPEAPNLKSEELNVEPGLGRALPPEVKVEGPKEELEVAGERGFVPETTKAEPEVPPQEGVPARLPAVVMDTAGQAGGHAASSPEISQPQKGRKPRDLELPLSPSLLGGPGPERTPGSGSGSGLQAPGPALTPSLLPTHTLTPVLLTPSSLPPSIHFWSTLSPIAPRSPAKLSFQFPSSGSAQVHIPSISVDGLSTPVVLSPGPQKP
# How it was run: as §1
# GABPA = target: T3, GABPA (Homo sapiens, UniProt Q06546 1-454); conditions: protein: recombinant; tags: N-terminal GST; dsDNA, one strand shown
# T3 sequence: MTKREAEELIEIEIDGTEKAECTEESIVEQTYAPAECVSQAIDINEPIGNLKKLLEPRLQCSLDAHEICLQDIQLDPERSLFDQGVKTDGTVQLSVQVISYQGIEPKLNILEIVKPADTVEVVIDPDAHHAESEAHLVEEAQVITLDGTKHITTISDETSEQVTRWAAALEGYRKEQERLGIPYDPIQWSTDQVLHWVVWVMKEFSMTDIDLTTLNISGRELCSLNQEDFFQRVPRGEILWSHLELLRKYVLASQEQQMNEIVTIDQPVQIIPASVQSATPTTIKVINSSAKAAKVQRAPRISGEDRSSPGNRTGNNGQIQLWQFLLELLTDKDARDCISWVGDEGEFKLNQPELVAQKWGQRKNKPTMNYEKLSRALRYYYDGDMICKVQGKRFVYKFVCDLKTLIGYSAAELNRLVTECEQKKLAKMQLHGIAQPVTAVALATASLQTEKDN
# How it was run: as §1
# ERG = target: T4, ERG (Homo sapiens, UniProt P11308 1-479); conditions: protein: recombinant; tags: N-terminal GST; dsDNA, one strand shown
# T4 sequence: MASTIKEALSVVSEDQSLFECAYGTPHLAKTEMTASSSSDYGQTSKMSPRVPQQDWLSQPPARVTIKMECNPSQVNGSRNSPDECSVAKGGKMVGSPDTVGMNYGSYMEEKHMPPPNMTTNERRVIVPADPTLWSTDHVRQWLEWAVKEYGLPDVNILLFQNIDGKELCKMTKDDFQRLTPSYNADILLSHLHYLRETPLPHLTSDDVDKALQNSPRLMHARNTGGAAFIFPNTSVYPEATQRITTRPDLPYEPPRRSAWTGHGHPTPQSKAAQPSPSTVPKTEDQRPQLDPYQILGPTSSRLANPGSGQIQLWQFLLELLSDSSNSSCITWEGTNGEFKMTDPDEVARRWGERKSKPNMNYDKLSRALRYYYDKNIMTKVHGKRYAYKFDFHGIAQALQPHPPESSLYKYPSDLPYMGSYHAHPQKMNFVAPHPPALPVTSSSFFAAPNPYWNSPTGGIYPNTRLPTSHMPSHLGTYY
# How it was run: as §1
# ELF1 = ELF1 (Homo sapiens, UniProt P32519 1-619); conditions: protein: recombinant; tags: N-terminal GST; dsDNA, one strand shown
# ELF1, sequence (P32519 whole entry): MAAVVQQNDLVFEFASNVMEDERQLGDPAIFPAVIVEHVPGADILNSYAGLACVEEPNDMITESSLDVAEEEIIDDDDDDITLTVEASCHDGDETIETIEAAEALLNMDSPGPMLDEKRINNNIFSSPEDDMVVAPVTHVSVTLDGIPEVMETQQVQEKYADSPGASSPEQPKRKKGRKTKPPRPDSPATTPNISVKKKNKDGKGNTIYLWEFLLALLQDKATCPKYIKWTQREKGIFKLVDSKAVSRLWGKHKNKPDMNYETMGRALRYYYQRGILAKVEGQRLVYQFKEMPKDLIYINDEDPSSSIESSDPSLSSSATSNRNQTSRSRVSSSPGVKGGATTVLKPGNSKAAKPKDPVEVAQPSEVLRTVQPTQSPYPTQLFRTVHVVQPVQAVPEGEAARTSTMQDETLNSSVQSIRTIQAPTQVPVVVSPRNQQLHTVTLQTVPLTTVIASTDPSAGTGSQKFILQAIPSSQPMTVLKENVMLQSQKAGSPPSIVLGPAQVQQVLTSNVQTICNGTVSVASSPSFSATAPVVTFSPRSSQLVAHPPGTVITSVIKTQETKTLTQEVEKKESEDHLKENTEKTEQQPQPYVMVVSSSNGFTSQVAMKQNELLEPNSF
# How it was run: as §1
# EHF = target: T5, EHF (Homo sapiens, UniProt Q9NZC4 1-300); conditions: protein: recombinant; tags: N-terminal GST; dsDNA, one strand shown
# T5 sequence: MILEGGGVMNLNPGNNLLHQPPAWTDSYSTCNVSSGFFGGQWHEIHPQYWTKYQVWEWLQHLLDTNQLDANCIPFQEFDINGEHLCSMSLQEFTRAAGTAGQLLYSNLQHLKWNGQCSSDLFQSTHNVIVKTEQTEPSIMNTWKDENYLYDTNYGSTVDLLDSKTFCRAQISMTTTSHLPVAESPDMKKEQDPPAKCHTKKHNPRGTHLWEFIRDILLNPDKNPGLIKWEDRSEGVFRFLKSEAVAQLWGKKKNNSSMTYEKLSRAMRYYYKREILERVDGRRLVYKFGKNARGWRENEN
# How it was run: as §1
# SPI1 = SPI1 (Homo sapiens, UniProt P17947 1-270); conditions: protein: recombinant; tags: N-terminal GST; dsDNA, one strand shown
# How it was run: as §1
# SPIB = SPIB (Homo sapiens, UniProt Q01892 1-262); conditions: protein: recombinant; tags: N-terminal GST; dsDNA, one strand shown
# SPIB, sequence (Q01892 whole entry): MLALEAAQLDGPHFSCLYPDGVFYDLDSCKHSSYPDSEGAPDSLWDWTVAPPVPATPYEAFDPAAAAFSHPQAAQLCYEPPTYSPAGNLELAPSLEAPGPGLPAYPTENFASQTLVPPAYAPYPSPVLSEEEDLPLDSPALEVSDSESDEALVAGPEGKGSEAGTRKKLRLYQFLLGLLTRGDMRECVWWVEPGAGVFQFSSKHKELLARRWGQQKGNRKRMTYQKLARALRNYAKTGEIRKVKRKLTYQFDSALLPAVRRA
# How it was run: as §1
# ELK3 = target: T6, ELK3 (Homo sapiens, UniProt P41970 1-407); conditions: protein: recombinant; tags: N-terminal GST; dsDNA, one strand shown
# T6 sequence: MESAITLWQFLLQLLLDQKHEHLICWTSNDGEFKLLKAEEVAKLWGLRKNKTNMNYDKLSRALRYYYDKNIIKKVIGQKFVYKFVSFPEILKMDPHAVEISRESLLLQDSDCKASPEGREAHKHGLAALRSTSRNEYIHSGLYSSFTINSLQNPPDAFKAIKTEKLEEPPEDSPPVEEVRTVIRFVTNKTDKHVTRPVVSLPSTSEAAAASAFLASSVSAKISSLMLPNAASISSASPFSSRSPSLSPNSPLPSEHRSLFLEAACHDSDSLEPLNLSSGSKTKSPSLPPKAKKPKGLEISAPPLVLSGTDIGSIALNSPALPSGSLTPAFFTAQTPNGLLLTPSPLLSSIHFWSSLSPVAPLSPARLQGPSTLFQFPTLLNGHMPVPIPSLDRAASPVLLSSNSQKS
# How it was run: as §1
# FEV = target: T7, FEV (Homo sapiens, UniProt Q99581 1-238); conditions: protein: recombinant; tags: N-terminal GST; dsDNA, one strand shown
# T7 sequence: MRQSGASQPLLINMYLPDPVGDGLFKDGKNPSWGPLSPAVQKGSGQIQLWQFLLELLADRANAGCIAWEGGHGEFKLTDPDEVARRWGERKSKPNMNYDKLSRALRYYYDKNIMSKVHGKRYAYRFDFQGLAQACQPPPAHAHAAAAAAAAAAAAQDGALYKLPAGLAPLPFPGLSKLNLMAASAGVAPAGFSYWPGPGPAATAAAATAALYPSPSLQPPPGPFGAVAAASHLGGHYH
# How it was run: as §1
# ETV5 = ETV5 (Homo sapiens, UniProt P41161 1-510); conditions: protein: recombinant; tags: N-terminal GST; dsDNA, one strand shown
# ETV5, sequence (P41161 whole entry): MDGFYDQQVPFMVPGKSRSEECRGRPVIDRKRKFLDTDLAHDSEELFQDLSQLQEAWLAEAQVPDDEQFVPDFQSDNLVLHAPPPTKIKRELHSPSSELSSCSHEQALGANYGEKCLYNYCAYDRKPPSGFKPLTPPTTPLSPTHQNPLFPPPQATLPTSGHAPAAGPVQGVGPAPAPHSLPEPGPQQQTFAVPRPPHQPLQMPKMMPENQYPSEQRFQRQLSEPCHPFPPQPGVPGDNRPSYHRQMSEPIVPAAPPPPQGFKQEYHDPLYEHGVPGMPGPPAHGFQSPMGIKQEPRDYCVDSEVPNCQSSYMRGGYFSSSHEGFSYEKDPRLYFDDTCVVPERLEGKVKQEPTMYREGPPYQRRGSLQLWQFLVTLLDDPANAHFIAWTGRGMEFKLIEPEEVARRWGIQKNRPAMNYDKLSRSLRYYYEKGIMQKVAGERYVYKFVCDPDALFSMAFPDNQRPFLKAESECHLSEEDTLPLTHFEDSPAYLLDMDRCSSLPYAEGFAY
# How it was run: as §1
# HSF1 = HSF1 (Homo sapiens, UniProt Q00613 1-529); conditions: protein: recombinant; tags: N-terminal GST; chain copies: 3; dsDNA, one strand shown
# HSF1, sequence (Q00613 whole entry): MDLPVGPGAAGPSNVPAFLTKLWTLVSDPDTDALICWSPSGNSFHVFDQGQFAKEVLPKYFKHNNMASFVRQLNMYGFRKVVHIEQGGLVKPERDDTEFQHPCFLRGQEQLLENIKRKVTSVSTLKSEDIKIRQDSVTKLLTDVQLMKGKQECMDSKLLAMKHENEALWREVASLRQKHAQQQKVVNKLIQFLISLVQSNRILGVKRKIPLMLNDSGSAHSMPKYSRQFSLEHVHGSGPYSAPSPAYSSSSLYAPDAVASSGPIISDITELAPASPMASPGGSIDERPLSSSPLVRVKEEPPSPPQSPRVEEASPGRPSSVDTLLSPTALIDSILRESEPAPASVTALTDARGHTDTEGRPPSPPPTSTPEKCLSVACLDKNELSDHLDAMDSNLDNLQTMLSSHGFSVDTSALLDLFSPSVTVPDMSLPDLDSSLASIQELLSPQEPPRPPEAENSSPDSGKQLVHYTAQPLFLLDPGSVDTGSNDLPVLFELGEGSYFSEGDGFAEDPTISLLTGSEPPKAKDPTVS
# How it was run: as §1
# SPIC = target: T8, SPIC (Homo sapiens, UniProt Q8N5J4 1-248); conditions: protein: recombinant; tags: N-terminal GST; dsDNA, one strand shown
# T8 sequence: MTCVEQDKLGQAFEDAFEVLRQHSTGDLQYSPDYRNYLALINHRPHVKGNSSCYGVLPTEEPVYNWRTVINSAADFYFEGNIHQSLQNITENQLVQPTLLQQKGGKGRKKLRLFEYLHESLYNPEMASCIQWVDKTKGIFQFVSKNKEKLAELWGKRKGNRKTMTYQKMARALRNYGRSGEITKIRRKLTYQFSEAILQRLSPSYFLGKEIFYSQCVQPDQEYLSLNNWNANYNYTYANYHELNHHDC
# How it was run: as §1
# ELF4 = ELF4 (Homo sapiens, UniProt Q99607 1-663); conditions: protein: recombinant; tags: N-terminal GST; dsDNA, one strand shown
# ELF4, sequence (Q99607 whole entry): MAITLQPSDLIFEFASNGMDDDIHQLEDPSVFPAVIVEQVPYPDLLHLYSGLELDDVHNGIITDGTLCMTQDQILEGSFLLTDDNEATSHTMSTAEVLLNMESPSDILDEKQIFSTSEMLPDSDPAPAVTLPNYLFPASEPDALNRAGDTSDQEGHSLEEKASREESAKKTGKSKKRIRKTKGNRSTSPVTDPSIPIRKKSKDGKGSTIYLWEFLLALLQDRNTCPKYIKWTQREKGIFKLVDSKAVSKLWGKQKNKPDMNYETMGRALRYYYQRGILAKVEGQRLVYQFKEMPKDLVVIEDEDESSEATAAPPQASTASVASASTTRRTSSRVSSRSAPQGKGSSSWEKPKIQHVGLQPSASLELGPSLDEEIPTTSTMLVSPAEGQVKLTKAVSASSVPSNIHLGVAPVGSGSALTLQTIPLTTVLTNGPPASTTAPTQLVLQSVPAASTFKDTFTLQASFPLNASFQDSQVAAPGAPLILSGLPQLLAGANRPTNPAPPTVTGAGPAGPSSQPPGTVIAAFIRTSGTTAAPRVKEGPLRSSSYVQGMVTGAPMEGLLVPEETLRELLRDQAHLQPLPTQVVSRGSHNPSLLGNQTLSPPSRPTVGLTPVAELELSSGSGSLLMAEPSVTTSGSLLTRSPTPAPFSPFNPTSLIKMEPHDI
# How it was run: as §1
# ELK4 = target: T9, ELK4 (Homo sapiens, UniProt P28324-2 1-405); conditions: protein: recombinant; tags: N-terminal GST; dsDNA, one strand shown
# T9 sequence: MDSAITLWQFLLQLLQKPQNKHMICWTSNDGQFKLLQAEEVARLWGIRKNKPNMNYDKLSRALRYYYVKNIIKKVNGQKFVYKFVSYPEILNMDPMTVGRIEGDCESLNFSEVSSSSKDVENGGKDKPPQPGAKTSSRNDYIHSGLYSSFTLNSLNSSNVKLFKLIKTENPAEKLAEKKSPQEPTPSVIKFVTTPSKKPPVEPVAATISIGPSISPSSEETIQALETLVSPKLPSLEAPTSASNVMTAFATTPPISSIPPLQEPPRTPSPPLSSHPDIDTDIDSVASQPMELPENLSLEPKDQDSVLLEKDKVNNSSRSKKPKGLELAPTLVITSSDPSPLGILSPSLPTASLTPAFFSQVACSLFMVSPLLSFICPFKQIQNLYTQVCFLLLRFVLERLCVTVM
# How it was run: as §1
# ETV2 = target: T10, ETV2 (Homo sapiens, UniProt O00321 1-342); conditions: protein: recombinant; tags: N-terminal GST; dsDNA, one strand shown
# T10 sequence: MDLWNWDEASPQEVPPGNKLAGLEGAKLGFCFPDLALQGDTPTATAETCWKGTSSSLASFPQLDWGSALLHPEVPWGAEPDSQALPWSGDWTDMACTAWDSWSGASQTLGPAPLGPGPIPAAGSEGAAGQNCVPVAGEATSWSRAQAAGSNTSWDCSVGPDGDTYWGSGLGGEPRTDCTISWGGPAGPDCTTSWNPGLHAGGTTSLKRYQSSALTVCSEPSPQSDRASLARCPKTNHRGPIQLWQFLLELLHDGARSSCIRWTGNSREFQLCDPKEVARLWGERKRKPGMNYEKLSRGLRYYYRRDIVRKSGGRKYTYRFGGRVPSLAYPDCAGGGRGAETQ
# How it was run: as §1
# ELF3 = target: T11, ELF3 (Homo sapiens, UniProt P78545 1-371); conditions: protein: recombinant; tags: N-terminal GST; dsDNA, one strand shown
# T11 sequence: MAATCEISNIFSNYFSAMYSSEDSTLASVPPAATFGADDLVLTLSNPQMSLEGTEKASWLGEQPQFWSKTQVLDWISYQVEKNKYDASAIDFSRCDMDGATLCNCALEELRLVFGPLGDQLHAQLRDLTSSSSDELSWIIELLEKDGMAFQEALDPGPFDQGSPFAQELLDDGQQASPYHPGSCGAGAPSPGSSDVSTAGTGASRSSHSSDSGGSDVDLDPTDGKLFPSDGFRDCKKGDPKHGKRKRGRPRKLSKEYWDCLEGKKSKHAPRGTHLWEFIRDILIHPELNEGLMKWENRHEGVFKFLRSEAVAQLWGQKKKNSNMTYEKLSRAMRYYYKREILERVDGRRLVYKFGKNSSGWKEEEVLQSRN
# How it was run: as §1
# CRX = CRX (Homo sapiens, UniProt O43186 1-299); conditions: protein: recombinant; tags: N-terminal GST; dsDNA, one strand shown
# CRX, sequence (O43186 whole entry): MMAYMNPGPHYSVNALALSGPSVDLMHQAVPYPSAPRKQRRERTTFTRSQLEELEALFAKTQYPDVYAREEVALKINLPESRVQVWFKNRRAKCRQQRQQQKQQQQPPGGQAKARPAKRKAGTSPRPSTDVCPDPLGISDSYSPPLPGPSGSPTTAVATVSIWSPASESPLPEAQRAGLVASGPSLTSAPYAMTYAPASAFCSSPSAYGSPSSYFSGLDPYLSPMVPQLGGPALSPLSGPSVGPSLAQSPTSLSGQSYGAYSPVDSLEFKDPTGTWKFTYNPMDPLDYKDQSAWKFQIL
# How it was run: as §1
# ETV1 = ETV1 (Homo sapiens, UniProt P50549 1-477); conditions: protein: recombinant; tags: N-terminal GST; dsDNA, one strand shown
# ETV1, sequence (P50549 whole entry): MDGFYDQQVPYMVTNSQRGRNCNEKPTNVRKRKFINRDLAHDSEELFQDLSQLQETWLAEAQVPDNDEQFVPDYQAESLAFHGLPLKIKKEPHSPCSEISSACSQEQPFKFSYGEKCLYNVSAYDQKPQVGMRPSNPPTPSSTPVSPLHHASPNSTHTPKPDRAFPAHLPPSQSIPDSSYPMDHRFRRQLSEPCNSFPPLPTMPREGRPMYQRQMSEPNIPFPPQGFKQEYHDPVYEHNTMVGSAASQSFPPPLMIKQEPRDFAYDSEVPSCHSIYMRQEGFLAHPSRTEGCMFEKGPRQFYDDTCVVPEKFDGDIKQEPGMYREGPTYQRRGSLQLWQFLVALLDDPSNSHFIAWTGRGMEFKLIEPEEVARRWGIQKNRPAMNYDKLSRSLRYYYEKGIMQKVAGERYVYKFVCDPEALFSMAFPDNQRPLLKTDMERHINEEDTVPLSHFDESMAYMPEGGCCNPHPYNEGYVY
# How it was run: as §1
sequence,measurement,setting,value
CTTGGT,binding signal,FLI1,"1.63 fold enrichment (6-mer frequency, TF over GST control)"
same,binding signal,ELK1,"1.44 fold enrichment (6-mer frequency, TF over GST control)"
same,binding signal,GABPA,"1.55 fold enrichment (6-mer frequency, TF over GST control)"
same,binding signal,ERG,"1.42 fold enrichment (6-mer frequency, TF over GST control)"
same,binding signal,ELF1,"1.46 fold enrichment (6-mer frequency, TF over GST control)"
same,binding signal,EHF,"1.53 fold enrichment (6-mer frequency, TF over GST control)"
same,binding signal,SPI1,"1.4 fold enrichment (6-mer frequency, TF over GST control)"
same,binding signal,SPIB,"1.57 fold enrichment (6-mer frequency, TF over GST control)"
same,binding signal,ELK3,"1.66 fold enrichment (6-mer frequency, TF over GST control)"
same,binding signal,FEV,"1.33 fold enrichment (6-mer frequency, TF over GST control)"
same,binding signal,ETV5,"1.46 fold enrichment (6-mer frequency, TF over GST control)"
same,binding signal,HSF1,"1.18 fold enrichment (6-mer frequency, TF over GST control)"
same,binding signal,SPIC,"1.61 fold enrichment (6-mer frequency, TF over GST control)"
same,binding signal,ELF4,"1.58 fold enrichment (6-mer frequency, TF over GST control)"
same,binding signal,ELK4,"1.53 fold enrichment (6-mer frequency, TF over GST control)"
same,binding signal,ETV2,"1.53 fold enrichment (6-mer frequency, TF over GST control)"
same,binding signal,ELF3,"1.51 fold enrichment (6-mer frequency, TF over GST control)"
same,binding signal,CRX,"1.21 fold enrichment (6-mer frequency, TF over GST control)"
same,binding signal,ETV1,"1.53 fold enrichment (6-mer frequency, TF over GST control)"
